# Mdm2-MdmX inh: human Mdm2/MdmX binding inhibition | O15151+Q00987 | SaOS-2 split-luciferase Mdm2/MdmX complementation, luminescence | hit rate 3% among 330,000 | AID 485346 | inhibition, % at 8 µM;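 active = inhibition of at least 50% at 8 µM in the primary screen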
# Target sequence (O15151 whole entry, looked up): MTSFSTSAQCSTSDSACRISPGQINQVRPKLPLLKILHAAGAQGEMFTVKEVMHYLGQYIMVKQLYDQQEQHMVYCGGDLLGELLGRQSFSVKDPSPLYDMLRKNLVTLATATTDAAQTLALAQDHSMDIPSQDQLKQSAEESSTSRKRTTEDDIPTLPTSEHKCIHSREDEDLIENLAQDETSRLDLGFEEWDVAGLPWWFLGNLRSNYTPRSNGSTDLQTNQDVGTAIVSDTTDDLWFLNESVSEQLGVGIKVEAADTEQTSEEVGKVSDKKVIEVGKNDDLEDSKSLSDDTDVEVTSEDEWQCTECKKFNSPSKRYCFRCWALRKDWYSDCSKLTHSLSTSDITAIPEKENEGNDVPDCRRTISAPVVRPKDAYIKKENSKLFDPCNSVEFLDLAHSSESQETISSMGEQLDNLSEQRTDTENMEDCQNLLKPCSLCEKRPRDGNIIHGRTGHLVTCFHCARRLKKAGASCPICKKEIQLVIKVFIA
# Target sequence (Q00987 whole entry, looked up): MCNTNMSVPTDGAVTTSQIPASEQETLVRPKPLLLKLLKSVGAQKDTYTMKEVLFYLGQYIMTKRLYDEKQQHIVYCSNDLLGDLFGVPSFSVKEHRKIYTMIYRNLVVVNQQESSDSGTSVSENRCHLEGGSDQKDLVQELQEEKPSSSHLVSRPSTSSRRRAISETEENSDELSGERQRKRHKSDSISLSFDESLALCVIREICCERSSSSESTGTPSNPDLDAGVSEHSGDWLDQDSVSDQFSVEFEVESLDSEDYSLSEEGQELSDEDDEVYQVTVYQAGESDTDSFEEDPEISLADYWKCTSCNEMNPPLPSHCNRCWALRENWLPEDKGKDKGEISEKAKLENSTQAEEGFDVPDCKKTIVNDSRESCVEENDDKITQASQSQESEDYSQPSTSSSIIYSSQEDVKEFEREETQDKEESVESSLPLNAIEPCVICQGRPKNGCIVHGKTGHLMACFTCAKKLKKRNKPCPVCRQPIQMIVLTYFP
# Gli-Sufu block: antagonists of Gli-Sufu signaling; AID 588413; inhibition, % at 5 µM; Sufu-KO-LIGHT fibroblasts, Gli luciferase reporter luminescence; hit rate 0.74% among 340,000;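 active = inhibition above about 55%, limit read from the data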;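 note: 0% = DMSO-treated cells and 100% = wells with medium but no cells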
# 697 NFkB inh: inhibitors of the PMA/ionomycin-induced NF-kB reporter in 697 B cells | hit rate 0.33% among 330,000 | AID 435022 | 697 B-cell NF-kB luciferase reporter, 16 h | inhibition, % at 4 µM; in the data active = inhibition above about 35%
# Jurkat NFkB inh: lowers PMA/ionomycin-induced NF-kB signal in Jurkat cells | PMA/ionomycin-induced NF-kB luciferase reporter, luminescence | inhibition, % at 4 µM | hit rate 0.53% among 330,000 | AID 435003; in the data active = inhibition above about 50%
# Beta cell apopt: blocks beta cell apoptosis; protection from apoptosis, % (test concentration not listed); hit rate 0.8% among 300,000; AID 435005; INS-1E cytokine-induced death, ATP luminescence, 48 h; percent of positive-control rescue, neutral wells zero;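 active = Every replicate reaches about 75%, or at least half do and their mean reaches it too, limit read from the data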;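 note: 0% = cytokine-treated negative control wells and 100% = positive control rescue; higher means more ATP so stronger rescue from cytokine killing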
# 697 NFkB conf: inhibitors of the PMA/ionomycin-induced NF-kB reporter in 697 B cells, retest; shares compounds with 697 NFkB inh; 697 B-cell NF-kB luciferase, 16 h; inhibition, % at 4 µM; hit rate 35% among 2,000; AID 449746; in the data active = inhibition mostly above about 28%, no sharp cut-off; inactive = mostly below about 22%
# Mdm2-MdmX conf: confirmation of human Mdm2/MdmX interaction inhibitors | shares compounds with Mdm2-MdmX inh | Mdm2-MdmX binding, luminescent assay | inhibition, % at 8 µM | hit rate 55% among 10,000; in the data active = inhibition above about 40%
# FLuc counter: inhibits full-length luciferase, flagging false Mdm2/MdmX hits; shares compounds with Mdm2-MdmX inh; SaOS-2 full-length luciferase counterscreen, luminescence; inhibition, % at 8 µM; hit rate 77% among 6,200; AID 504607;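 active = mean inhibition at 8 µM reaching about 37%, which flags the compound as non-specific, limit read from the data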;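 note: p53-null SaOS-2 cells with luciferase driven by a doxycycline-inducible promoter; compound on cells about two nights before reading with doxycycline added after day one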
# The depositor's hits bear a star; i = inactive; . = no result shown; + = active, no number. Rows were chosen to be rich in hits. Some 4% of all compounds tested hit in one or more screens of this group.
SMILES,Mdm2-MdmX inh,Gli-Sufu block,697 NFkB inh,Jurkat NFkB inh,Beta cell apopt,697 NFkB conf,Mdm2-MdmX conf,FLuc counter
CC(=O)Nc1cccc(C(=O)/C=C/c2ccc(/C=C/C(=O)c3cccc(NC(C)=O)c3)cc2)c1,97.6*,.,-292.6,13.1,13.9,-46.0,31.0,.
CCN1C(=O)Nc2cccc3cccc1c23,84.4*,25.9,37.4*,-4.7,-9.9,36.3*,61.8*,56.5*
COc1ccc(C(=O)Nc2cccc(NC(=O)c3ccc(OC)c(OC)c3)n2)cc1OC,55.4*,-9.9,38.5*,40.5,13.6,46.5*,49.1*,89.2*
Cc1ccc(C(=O)Nc2sc(C)c(-c3ccccc3)c2C(N)=O)cc1[N+](=O)[O-],72.0*,65.9*,-415.1,-19.9,9.4,-98.7,-3.1,.
CN(CC(=O)Nc1ccc(C#N)cc1)Cc1ccc(Cl)cc1,-26.7,1.3,-37.2,13.5,-5.4,.,.,.
COc1cc(/C=N/NC(=O)c2cc(-c3cccc(OC(C)C)c3)nc3ccccc23)ccc1O,87.9*,-21.9,i,-11.7,5.5,-383.6,59.0*,57.2*
Cc1cc(C(=O)Cn2nnc3ccccc3c2=O)c(C)n1-c1ccccc1F,85.1*,-2.5,i,-117.5,3.4,i,78.3*,103.4*
COc1ccc(C(=O)Nc2ccc3ncccc3c2)cc1,-37.5,-56.3,-290.4,-103.0,-1.5,-333.0,.,.
CCOC(=O)Oc1c(OC)cc(C(=O)O[C@@H]2C[C@@H]3CN4CCc5c([nH]c6cc(OC)ccc56)[C@H]4C[C@@H]3[C@H](C(=O)OC)[C@H]2OC)cc1OC,87.7*,6.7,36.9*,11.1,6.2,25.5,57.5*,49.0*
O=C(CCN1C(=O)S/C(=C\c2ccccc2)C1=O)NCCCn1ccnc1,10.8,13.5,-32.1,-7.8,-0.9,.,.,.
COc1ccc(NC(=O)COC(=O)CC2CCCC2)cc1,4.6,2.3,1.7,3.5,-4.2,.,.,.
COc1ccccc1-c1nc(S(=O)(=O)c2ccccc2)c(N2CCCCC2)o1,-1.1,11.5,3.5,2.8,-5.9,.,.,.
Cc1ccc2nc3c(c(Nc4ccc(O)cc4)c2c1)CCC3,19.1,41.9,3.8,11.2,9.0,.,.,.
COc1nc(Cl)cn(-c2ccc(C)cc2)c1=O,-15.2,-2.6,21.0,4.3,-3.0,.,.,.
O=C1NC(=Nc2ccccc2)S/C1=C\c1cccnc1,30.9,2.2,12.1,17.4,.,.,.,.
C[C@H]1C=CC(=O)O[C@H]1c1ccccc1,50.1*,-21.9,45.9*,43.6,-66.3,8.9,8.3,.
CC(=O)/C(C#N)=C1\NC(=O)C(Cc2ccc(C)c(Cl)c2)S1 (configuration not stated),79.4*,6.7,i,2.6,-5.7,-491.9,78.1*,31.8
FC(F)(F)c1cc(CCN2CCNC[C@H]2Cc2cccc3ccccc23)cc(C(F)(F)F)c1,100.2*,-3.9,36.0*,19.6,5.4,13.2,36.1,74.8*
Cc1nn(Cc2c(Cl)cccc2Cl)c(C)c1NC(=O)c1cc(C(C)C)on1,78.8*,-18.5,-469.9,-55.2,8.4,i,62.4*,53.8*
CC(C(=O)NC(=O)NC1CCCCC1)N1CCN(C(c2ccccc2)c2ccccc2)CC1 (configuration not stated),-4.5,-0.1,3.8,-0.5,2.6,.,.,.
Cc1ccc(-c2cnn3c(N4CCOCC4)cc(C)nc23)cc1,63.8*,16.2,-280.3,-140.4,-8.2,-236.8,69.4*,+
NNC(=O)Cn1nc(-c2ccccc2)c2ccccc2c1=O,14.5,1.2,0.5,-11.8,-1.0,.,.,.
Cc1cc(C(=O)Cn2cc(C(F)(F)F)ccc2=O)c(C)n1-c1ccccc1,-28.8,-2.1,-17.9,15.8,-4.4,.,.,.
COc1cccc(-c2ccc(=O)n(CC(=O)Nc3ccc(S(=O)(=O)NCC(C)C)cc3)n2)c1,-2.2,.,4.1,0.2,2.4,.,.,.
Fc1ccccc1CNc1ncnc2sccc12,19.8,11.8,-24.3,4.3,52.9,.,.,.
SMILES,Mdm2-MdmX inh,Gli-Sufu block,697 NFkB inh,Jurkat NFkB inh,Beta cell apopt,697 NFkB conf,Mdm2-MdmX conf,FLuc counter
Cn1c(C(=O)NCc2ccccc2)cc2oc3ccccc3c21,88.5*,-29.0,i,-95.7,2.7,-330.6,86.8*,32.1
CCOC(=O)CNC(=O)CSc1nnc(NC(=O)c2ccc(C)cc2)s1,53.7*,14.1,42.6*,35.1,-0.2,33.1*,40.5*,68.2*
COc1ccccc1/C=C1\SC(=S)N(CC(=O)Nc2nnc(C)s2)C1=O,93.5*,.,71.6*,0.8,98.0*,2.9,-6.0,.
Cc1ccc[n+](CC(=O)Nc2cc(C(F)(F)F)ccc2Cl)c1,-7.3,3.6,4.6,-13.7,-10.3,.,.,.
O=C(CCN1C(=O)/C(=C/c2ccc(F)cc2)SC1=S)NC1CCS(=O)(=O)C1 (configuration not stated),-15.9,3.4,-20.7,0.2,-11.9,.,.,.
CCCCn1c(N)c(N(CCOC)C(=O)c2ccc(F)c(S(=O)(=O)N3CCOCC3)c2)c(=O)[nH]c1=O,-4.0,-8.2,5.6,6.8,0.1,.,.,.
Cn1c(SCC(=O)Nc2cc(Cl)cc(Cl)c2)nnc1-c1ccc2nonc2c1,70.7*,-2.0,38.5*,6.0,-7.9,26.0,14.2,.
CCOC(=O)/C(C#N)=C/c1cc(C)n(-c2ccccc2)c1C,52.3*,-21.2,-289.4,-81.0,-5.1,-114.7,65.8*,170.0*
Cn1c(=O)n(C)c2cc(NC(=O)CSc3nnc(-c4ccccc4O)n3-c3ccccc3)ccc21,57.9*,14.0,36.4*,7.4,-2.4,41.0*,19.0,.
COc1ccc(-c2ccc(F)cc2)cc1[C@H]1[C@H]2C=CC[C@@H](C)[C@@H]2C(=O)N1Cc1ccccc1,60.9*,35.1,39.9*,-0.1,-6.0,46.0*,44.3*,50.1*
COc1cc(C2C(C#N)=C(N)OC3=C2C(=O)CC(C)(C)C3)cc2c1OCO2 (configuration not stated),3.4,1.4,-13.6,-0.8,-3.6,.,.,.
CC1=Nc2cc(C(=O)N3CCCC3)ccc2Sc2c(C)ccc(C)c21,89.7*,-16.1,i,-2.3,-1.1,i,66.7*,23.1
O=C1NC[C@H](c2ccccc2)OC(=O)[C@@H](Cc2ccc(F)cc2)CC/C=C/C[C@@H]1CC(=O)N(CCO)Cc1ccccc1,6.8,15.7,2.2,5.5,0.1,.,.,.
Cn1c(C(=O)NCc2cccs2)cc2oc3ccccc3c21,77.4*,3.2,i,-60.3,-1.9,i,72.4*,27.7
CC1=CC(C)(C)Nc2ccc(OC(=O)CCN3C(=O)c4ccccc4C3=O)cc21,100.7*,9.5,41.3*,15.1,-3.5,14.4,34.8,.
Cc1ccc(C2CC(c3ccc(Cl)cc3)n3nc(N)nc3N2)cc1 (configuration not stated),-16.6,-8.5,-6.4,5.5,-0.1,.,.,.

# High-throughput results deposited in PubChem BioAssay by several laboratories.
